# According to PubChem BioAssay AID1239 (SRMLSC, 2008):
# Screen size: about 190,000 compounds; about 3,100 (1.6%) were called active. The sample as a whole holds a higher share of actives than the screen did. Values without a mark were called inactive. No stated cut-off is given here; in the data, active means fold change above about 3.3; inconclusive means no clear call, values can overlap the other calls; inactive means below that.
# Experiment: activators of NF-kB expression in neurons, primary screen, cell-based, HTS (AID 1239)
# Settings: human neuronal cells, NF-kB reporter expression; at 12.5 µM; hits give high values
row,Compound,fold change
1,CCN1CCN(C(=O)CN(C)S(=O)(=O)c2ccc3ccccc3c2)CC1,1
2,COc1ccccc1NC(=S)N1CCN(C(c2ccccc2)c2ccccc2)CC1,0.89
3,O=C(Nc1ccc(Cl)cn1)c1ccc2c(c1)OCCO2,5.18 (active)
4,O=C(Nc1nc2ccccc2s1)c1ccc2c(c1)OCO2,7.05 (active)
5,COc1ccc(C2=NOC3(CC(=O)N(c4ccc(C)cc4)C3=O)C2)cc1 (stereo not given),0.77
6,CCOC(=O)CSc1ccccn1,0.99
7,CCc1c(C)sc(NC(=O)/C=C/c2ccc3c(c2)OCO3)c1C(=O)OC,1.05
8,COc1cc([N+](=O)[O-])ccc1NC(=S)N1CCN(c2ccccn2)CC1,1
9,COc1ccc(C2=NOC(COC(=O)c3ccc4ccccc4n3)C2)cc1 (stereo not given),1.25
10,COc1ccc(-c2nn(-c3ccccc3)cc2CN2CCCO2)c(F)c1,1.16
11,Cc1ccc(-c2nc3ccccc3[nH]2)cc1NC(=O)c1sc2ccccc2c1Cl,0.76
12,Cc1cccc(NC(=S)Nc2ccc(Cl)c(Cl)c2)c1,0.6
13,O=C(Nc1ccc2oc(-c3ccccc3F)nc2c1)c1ccco1,5.05 (active)
14,C/C(CC(=O)Nc1cccc(C(F)(F)F)c1)=N\NC(=O)C(=O)NCC(C)C,1.26
15,COC(=O)c1ccc(NC(=O)c2ccco2)cc1,2.51
16,CN(C)c1ccc(C2Nc3ccccc3C(=O)N2NS(=O)(=O)c2ccccc2)cc1 (stereo not given),0.87
17,COc1cccc(C(=O)Nc2ccc(NC(=O)c3ccco3)cn2)c1,1.03
18,O=C(Nc1ccc(Br)c2cccnc12)c1ccc(Cn2cc([N+](=O)[O-])cn2)o1,1.07
19,N/C(=N\OC(=O)CC1CCCCC1)c1ccccc1,1.45
20,CN1CCN(/N=C/c2ccc(-c3ccc([N+](=O)[O-])cc3)o2)CC1,1.75
21,COc1cccc(C(=O)Nc2cc3c(cc2Br)OCCCO3)c1,3.38 (active)
22,CSc1ccc(/C=N\NC(=O)COc2ccc(Cl)cc2Br)cc1,1.51

row,Compound,fold change
1,CCCCSc1nnc(-c2ccc(C)cc2)o1,3.57 (active)
2,Nc1ncc(-c2cc3ccccc3oc2=O)s1,3.48 (active)
3,Cc1cc(C)n(CCNCc2c(C(=O)N3C[C@@H](C)O[C@@H](C)C3)nc3ccc(Cl)cn23)n1,0.98
4,COc1cccc(NC(=O)CS(=O)(=O)c2cn(CC(=O)N3CCOCC3)c3ccccc23)c1,0.88
5,C/C(=N\NC(=O)c1ccccc1C)c1ccc(N2CCOCC2)cc1,1.09
6,Cc1ccccc1Nc1nc(N)nc(CSc2nnc3ccccn23)n1,1.69
7,O=C(NC(=S)Nc1ccc(NC(=O)c2cccs2)cc1)c1ccc([N+](=O)[O-])cc1,1.11
8,CC(CNC(=O)c1ccc(N)cc1)NC(=O)c1ccc(N)cc1 (stereo not given),1.46
9,COc1cc(CN2CCNC(=O)C2CC(=O)NCCc2ncccc2C)cc(OC)c1 (stereo not given),1.05
10,COc1ccc(-c2csc(NC(=O)COC(=O)c3ccc(Br)o3)n2)cc1,1.92
11,COCCCNC(=S)NCCNc1nc2cc(C)c(C)cc2cc1C#N,0.77
12,C/C(=N\OCC(=O)Nc1ccc(Br)cc1)c1cccs1,1.23
13,CCN(CC)CCNc1nc(-c2ccc(OC(F)F)cc2)c(C)s1,0.94
14,CCOc1cc(NC(=S)NCc2ccco2)c(OCC)cc1NC(=O)c1ccco1,1.12
15,Cc1nn(-c2ccccc2)c2c1C(c1cccc([N+](=O)[O-])c1)N(c1ccccc1)C(=O)N2 (stereo not given),1.17
16,COc1ccc(C(=O)/C=C/Nc2ccccn2)cc1,2.22
17,COc1ccc(CC(=O)NC(C)CCc2ccccc2)cc1 (stereo not given),1.03
18,COc1ccc(OC)c(C(=O)c2ccc(C(=O)N3CCN(Cc4csc(C)n4)CC3)cc2)c1,1.07
19,CC(=O)c1ccccc1NC(=O)CC1(CC(=O)O)CCCCC1,1.2
20,Cc1cccc(-c2noc(-c3ccc(F)cc3)n2)c1,8.41 (active)
21,CCOC(=O)N1CCN(Cc2nc3c(c(=O)n(C)c(=O)n3C)n2Cc2ccccc2)CC1,1.26
22,Cc1ccc(C(=O)NN(CCC#N)C2=NS(=O)(=O)c3ccccc32)cc1,1.06

row,Compound,fold change
1,CC1(C)C2CC=C(/C=N/NC(=O)C3CC3)C1C2 (stereo not given),1.13
2,CCCOc1ccccc1C1CC(=O)Nc2cc3c(cc21)OCO3 (stereo not given),3.71 (active)
3,COc1cc2c(cc1OC)CN(C(=O)c1cc(=O)c3ccccc3o1)CC2,0.82
4,COc1ccc(CN2CCN(Cc3cn(C)nc3-c3ccccc3)CC2CCO)c(C)c1C (stereo not given),1.01
5,COc1ccc(-c2csc(NC(=O)CCCc3cccs3)n2)cc1,0.87
6,Cc1nn(-c2ccc([N+](=O)[O-])cc2)c(N)c1-c1ccccc1,6.64 (active)
7,CC(C)C(=O)OCC(=O)Nc1ccc2c(c1)CCC2,1.06
8,CNc1nc2c(C)cccn2c(=O)c1C=Nc1ccc(OC)cc1,1.61
9,CN1CCNC(=O)C1CC(=O)N1CC=C(c2ccc(F)cc2)CC1 (stereo not given),1.04
10,Cc1cc(C)nc(N2CCC(C(=O)Nc3ccc4c(c3)OCCO4)CC2)n1,1.22
11,CN(c1ccc(C(=O)NCc2ccccn2)cc1)S(C)(=O)=O,1.11
12,CCc1cccc(NC(=O)CCNS(=O)(=O)c2cccc3nonc23)c1,1.16
13,O=C(Nc1ccccc1)c1ccc2c(c1)OCO2,3.31 (active)
14,CN1CCN(CC#CCC2(O)c3ccccc3-c3ccccc32)CC1,1.01
15,COc1ccc(N2C(=O)/C(=C\c3ccco3)N=C2SCC(N)=O)cc1Cl,1.3
16,S=c1[nH]nc(/C=C/c2ccccc2)o1,1.12
17,O=C(NCc1cccnc1)c1nc(-c2cccs2)no1,1.23
18,CCCC1(C(=O)OC)NC(c2ccco2)C2C(=O)N(C)C(=O)C21 (stereo not given),1
19,CC(=O)Nc1cccc(-c2csc(Nc3cccc(C)n3)n2)c1,8.2 (active)
20,Cc1c(Br)ccc(NC(=O)COc2ccccc2C(N)=O)c1C,1.08
21,CCCCC(O)(CCCC)C(=O)NN(C(=O)CCl)c1ccccc1,4.9 (active)
